# The source made the active and inactive calls.
# Experiments:
# [1] = E. coli DRC41 culture turbidity changes, primary screen, E. coli filamentation inducer project, strain DRC41, OD650, 48 h (AID 1152);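 also: E. coli MC1000 strain DRC41 lacking acrAB efflux pump and sulA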; conditions: E. coli DRC41 (acrAB sulA), higher = more signal, called active from +8 up or from −8 down
# [2] = small-molecule binders of probe aLefty1, primary screen, biochemical, small-molecule microarray, 635/667 nm fluorescence (AID 1153); conditions: higher = more signal;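 also: score merges spot fluorescence with signal-to-noise ratio from the scanned slide images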
# [3] = PSAC antagonists in infected red cells, primary screen, cell-based, P. falciparum Indochina, OD700, 1 h (AID 1154); conditions: P. falciparum Indochina infected RBC osmotic lysis, higher = more signal, called active from +8 up or from −8 down
# [4] = PSAC antagonists in infected red cells, primary screen, cell-based, P. falciparum Indochina, OD700, 2 h (AID 1155);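 also: lysis reports solute entry through the parasite surface anion channel PSAC; channel blockers reduce lysis of infected cells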; conditions: P. falciparum Indochina infected erythrocytes, osmotic lysis OD700; higher = more signal, called active from +8 up or from −8 down
# [5] = osmotic lysis modulators in infected erythrocytes, primary screen, PSAC antagonist project, cell-based, P. falciparum Indochina, OD700, 3 h (AID 1156); conditions: higher = more signal, called active from +8 up or from −8 down
# [6] = PSAC antagonists in infected red cells, primary screen, cell-based, P. falciparum Indochina, OD700, 18 h (AID 1157); conditions: P. falciparum Indochina infected erythrocytes, osmotic lysis OD700, 18 h; higher = more signal, called active from +8 up or from −8 down
# [7] = modulators of S6 phosphorylation in cells, primary screen, cell-based, A549, cytoblot, luminescence, serum-stimulated (AID 1158); conditions: A549 phospho-S6 cytoblot, 5 h, higher = more signal;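 also: serum-stimulated A549 lung adenocarcinoma cells; signal is phosphorylated S6 detected by cytoblot immunostaining with HRP secondary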
# [8] = biological target: NADPH oxidase 2 (Homo sapiens) (UniProt P04839); assay: NOX2-dependent H2O2 signal modulators, primary screen, NOX inhibitor project, cell-based, HEK293-NOX2, PMA-stimulated, Amplex Red fluorescence (AID 1159); conditions: 45 min, higher = more signal, called active from +8 up or from −8 down; also: test concentration not given here
# NADPH oxidase 2 (Homo sapiens), sequence (P04839 whole entry, looked up): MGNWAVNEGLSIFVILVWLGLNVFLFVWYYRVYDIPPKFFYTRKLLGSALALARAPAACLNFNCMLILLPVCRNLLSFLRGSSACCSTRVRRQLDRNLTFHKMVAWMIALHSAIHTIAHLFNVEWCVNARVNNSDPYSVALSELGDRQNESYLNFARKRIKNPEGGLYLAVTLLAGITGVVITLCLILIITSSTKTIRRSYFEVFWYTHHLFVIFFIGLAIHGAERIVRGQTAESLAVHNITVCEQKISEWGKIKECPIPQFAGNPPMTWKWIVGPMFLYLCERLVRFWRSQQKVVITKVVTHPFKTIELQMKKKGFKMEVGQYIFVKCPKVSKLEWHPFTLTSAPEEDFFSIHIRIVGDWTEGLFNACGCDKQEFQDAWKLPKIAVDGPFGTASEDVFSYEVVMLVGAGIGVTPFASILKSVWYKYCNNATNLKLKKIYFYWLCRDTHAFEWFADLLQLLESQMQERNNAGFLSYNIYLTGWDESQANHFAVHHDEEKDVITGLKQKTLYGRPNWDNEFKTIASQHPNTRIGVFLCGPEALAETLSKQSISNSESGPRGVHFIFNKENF
# [9] = biological target: NADPH oxidase 4 (Homo sapiens) (UniProt Q9NPH5); assay: NOX4-dependent H2O2 signal modulators, primary screen, NOX inhibitor project, cell-based, HEK293-NOX4, tetracycline-induced, Amplex Red fluorescence (AID 1160); conditions: 45 min, higher = more signal, called active from +8 up or from −8 down
# NADPH oxidase 4 (Homo sapiens), sequence (Q9NPH5 whole entry, looked up): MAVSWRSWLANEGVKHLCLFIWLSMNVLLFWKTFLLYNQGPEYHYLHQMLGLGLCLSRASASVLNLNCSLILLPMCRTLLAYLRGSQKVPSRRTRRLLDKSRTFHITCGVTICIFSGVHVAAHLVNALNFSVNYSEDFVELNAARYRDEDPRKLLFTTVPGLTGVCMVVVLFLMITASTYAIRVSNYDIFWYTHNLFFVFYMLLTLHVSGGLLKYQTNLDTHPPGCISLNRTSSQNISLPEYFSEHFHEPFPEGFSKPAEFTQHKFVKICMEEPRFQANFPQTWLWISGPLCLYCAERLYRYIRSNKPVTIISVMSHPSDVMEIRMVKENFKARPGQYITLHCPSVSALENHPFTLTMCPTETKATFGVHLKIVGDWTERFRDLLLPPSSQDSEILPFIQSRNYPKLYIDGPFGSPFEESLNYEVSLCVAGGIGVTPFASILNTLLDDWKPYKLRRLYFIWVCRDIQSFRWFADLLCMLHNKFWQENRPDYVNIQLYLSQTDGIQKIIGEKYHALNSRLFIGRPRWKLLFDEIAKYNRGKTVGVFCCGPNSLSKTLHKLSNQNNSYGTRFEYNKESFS
# [10] = biological target: NADPH oxidase 5 (Homo sapiens) (UniProt Q96PH1); assay: NOX5-dependent H2O2 signal modulators, primary screen, NOX inhibitor project, cell-based, HEK293-NOX5, Amplex Red fluorescence (AID 1161); conditions: HEK293-NOX5, ionomycin, 45 min, higher = more signal
# NADPH oxidase 5 (Homo sapiens), sequence (Q96PH1 whole entry, looked up): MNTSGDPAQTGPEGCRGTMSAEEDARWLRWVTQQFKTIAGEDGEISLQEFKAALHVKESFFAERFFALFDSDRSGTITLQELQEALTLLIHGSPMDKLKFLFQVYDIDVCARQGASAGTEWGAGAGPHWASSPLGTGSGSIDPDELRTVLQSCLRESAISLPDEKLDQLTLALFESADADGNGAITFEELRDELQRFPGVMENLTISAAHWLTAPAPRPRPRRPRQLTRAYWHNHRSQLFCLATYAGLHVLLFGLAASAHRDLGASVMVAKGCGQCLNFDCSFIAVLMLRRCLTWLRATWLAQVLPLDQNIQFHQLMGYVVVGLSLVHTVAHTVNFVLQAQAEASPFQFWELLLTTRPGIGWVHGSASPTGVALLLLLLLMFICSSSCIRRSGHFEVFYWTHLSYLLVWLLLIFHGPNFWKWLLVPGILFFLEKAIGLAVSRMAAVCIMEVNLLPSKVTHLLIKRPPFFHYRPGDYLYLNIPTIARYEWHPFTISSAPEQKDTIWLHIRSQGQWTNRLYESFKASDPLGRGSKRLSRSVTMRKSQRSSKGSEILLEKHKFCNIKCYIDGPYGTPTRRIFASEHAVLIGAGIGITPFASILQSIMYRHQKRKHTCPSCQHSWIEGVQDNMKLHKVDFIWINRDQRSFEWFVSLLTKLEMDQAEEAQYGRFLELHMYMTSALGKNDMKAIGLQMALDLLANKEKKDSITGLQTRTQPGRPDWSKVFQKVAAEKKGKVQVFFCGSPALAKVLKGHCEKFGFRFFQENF
# [11] = A549 cell viability effects, profiling panel, calcein-AM fluorescence, 48 h, basal (AID 1162); conditions: higher = more signal; also: test concentration not given here
# [12] = adipocyte viability effects, profiling panel, cell-based, 3T3-L1 adipocytes, calcein-AM fluorescence, 48 h, basal (AID 1163); conditions: 3T3-L1 adipocytes viability, higher = more signal; also: test concentration not given here
# [13] = HepG2 cell viability effects, profiling panel, calcein-AM fluorescence, 48 h, basal (AID 1164); conditions: higher = more signal; also: test concentration not given here
# [14] = MM1S cell viability effects, profiling panel, calcein-AM fluorescence, 48 h, basal (AID 1165); conditions: higher = more signal;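 also: viability of MM1S multiple myeloma cells under basal unstimulated conditions; test concentration not given here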
# [15] = basal RPMI8226 viability, no added stimulus, profiling panel, cell-based, calcein-AM fluorescence, 48 h, PK04 Diversity Set (AID 1166); conditions: RPMI8226 myeloma viability, higher = more signal;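 also: cells grown under basal conditions without added stimulus; test concentration not given here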
# [16] = basal HepG2 mitochondrial membrane potential changes, profiling panel, cell-based, JC-1 fluorescence, 24 h, 100 nL compound (AID 1167); conditions: higher = more signal; also: test concentration not given here
# [17] = basal 3T3-L1 adipocyte mitochondrial potential changes, profiling panel, cell-based, JC-1 fluorescence, 3T3-L1 adipocytes, 24 h, 100 nL compound (AID 1168); conditions: JC-1 mitochondrial fluorescence, higher = more signal, called active from +8 up or from −8 down; also: test concentration not given here
# [18] = basal RPMI8226 mitochondrial membrane potential changes, profiling panel, cell-based, JC-1 fluorescence, 24 h, 100 nL compound (AID 1169); conditions: RPMI8226 myeloma, JC-1 mitochondrial potential fluorescence, higher = more signal; also: test concentration not given here
# [19] = basal MM1S mitochondrial membrane potential changes, profiling panel, cell-based, JC-1 fluorescence, 24 h, 100 nL compound (AID 1170); conditions: higher = more signal; also: test concentration not given here
# [20] = A549 lung cancer cell viability effects, profiling panel, resazurin fluorescence, 24 h, PK04 Diversity Set (AID 1171); conditions: higher = more signal, called active from +8 up or from −8 down; also: test concentration not given here
Compound,z-score [1],composite z-score [2],z-score [3],z-score [4],z-score [5],z-score [6],z-score [7],z-score [8],z-score [9],z-score [10],z-score [11],z-score [12],z-score [13],z-score [14],z-score [15],z-score [16],z-score [17],z-score [18],z-score [19],z-score [20]
CCCCCCc1nc(-c2ccc(-c3ccc(Cl)c(Cl)c3)o2)c(C)c2c1[Si](C(C)C)(C(C)C)OC2,-0.369 (inactive),-0.198,1.88 (inactive),-0.712 (inactive),0.627 (inactive),-1.57 (inactive),1.7,-4.51 (inactive),-2.74 (inactive),-4.66,-2.55,0.438,-1.55,-3.25,-4.25,-3.26,0.113 (inactive),-0.977,-1.68,-0.312 (inactive)
C[C@H]1C2[C@H](Cc3ccccc3)NC(=O)[C@]23C(=O)NCC(=O)N2CCC[C@H]2C(=O)NC/C=C/CCC/C=C/C3[C@@H]2O[C@]12C (stereo not given in full),1.38 (inactive),-0.103,1.44 (inactive),-0.0812 (inactive),0.391 (inactive),0.133 (inactive),0.781,1.61 (inactive),-0.66 (inactive),1.88,0.776,1.42,-0.39,-0.37,-0.682,0.624,0.244 (inactive),-0.877,1.41,-1.46 (inactive)
O=C1C2C=CC(C(O)c3ccc(-c4ccccc4)s3)N(Nc3ccccc3)C2C(=O)N1c1ccccc1 (stereo not given),-0.517 (inactive),0.591,8.45 (active),2.11 (inactive),0.214 (inactive),1.1 (inactive),-0.505,-0.986 (inactive),-3.23 (inactive),-0.493,-0.574,-1.35,0.128,-0.338,-1.45,-1.75,0.0226 (inactive),0.054,-0.271,0.0364 (inactive)
COC(=O)[C@@]1(Cc2ccc(OC)cc2)[C@H]2c3cc(C(=O)N4CCCC4)n(CCCNc4ncc(C(F)(F)F)cc4Cl)c3C[C@H]2CN1C(=O)c1ccccc1,-1.46 (inactive),0.982,10.1 (active),1.37 (inactive),2.15 (inactive),1.13 (inactive),-0.0195,0.128 (inactive),0.577 (inactive),1.65,-1.54,-1.03,-0.841,-1.9,-4.57,0.261,-1.31 (inactive),-0.873,-1.28,-0.577 (inactive)
